The text below walks through data of PubChem BioAssay (Tox21).

Active and inactive are the calls of the source. The call rests on the fitted dose curve; in most records, active means well fitted activation curve with a large enough effect in the repeat runs; inconclusive means weak or mixed curves; inactive means flat fitted curve, though single readings scatter.

A short description of this assay: Caspase-3/7 induction in CHO-K1 cells by small molecules, qHTS assay (AID 1346980). Further: nearly all actives have a fitted effect of over 15% in size. The settings on record: CHO-K1 caspase-3/7 induction, Caspase-Glo luminescence, 17 h; series mostly up to 92.4 µM. The source says:
National Center for Advancing Translational Sciences [NCATS]
NIH Chemical Genomics Center [NCGC]
U.S. Environmental Protection Agency [EPA]
National Institutes of Environmental Health Sciences [NIEHS]
National Toxicology Program [NTP]
Apoptosis is a process of programmed cell death and plays a central role in the development of multicellular organisms. It is a highly regulated process and induces cell death by activating caspases, which are the members of cysteine aspartic acid-specific protease (caspase) family. Caspases involved in apoptosis are classified by their mechanism of action as initiator caspases (caspase-2, -8, -9 and -10) and executioner caspases (caspase-3, -6, and -7). Inhibition of apoptosis results in number of cancers, autoimmune diseases, inflammatory diseases and viral infection. To identify small molecule compounds that induce apoptosis, a homogeneous, luminescent Caspase-Glo 3/7 assay was used. Wild type CHO-K1 cells were used to screen Tox21 libraries for identifying caspase-3/7 activity inducers.
CHO-K1 cells were dispensed at 1,500 per well in 5uL of culture medium into white solid bottom 1536-well plates (Corning Life Sciences, Corning, NY) using a Multidrop Combi (Thermo Scientific, Waltham, MA) dispenser. The assay plates were incubated at 37 C and 5% CO2 for 5hr, and then 23nL of compounds dissolved in DMSO and positive control were transferred using a Pintool station (Wako, San Diego, CA). The assay plates were incubated at 37C and 5% CO2 for 17hr. For caspase-3/7 activity read, 4uL of Caspase-Glo 3/7 reagent (Promega Corporation, Madison, WI) was added to each well of the assay plates using Flying Reagent Dispenser (FRD, Aurora Discovery, San Diego, CA) and incubated the assay plates at room temperature for 30min. The luminescence signal was quantified using a ViewLux plate reader (Perkin Elmer, Shelton, CT).
On the technique in general: qHTS replaces the single test concentration by a dilution series.
For `CC(C)(O)CCc1ccccc1`, the outcome was inactive.
In the case of `CN1C(CSCC(F)(F)F)Nc2cc(Cl)c(S(N)(=O)=O)cc2S1(=O)=O` (stereo not given), the call was inactive.
With `Cc1ccc(NC(=O)N(C)C)cc1NC(=O)N(C)C`, the result was inactive.
With `COc1cc(S(=O)(=O)Nc2ccccc2)c(OC)cc1N`, the compound was called inactive.
For `Cc1cn([C@H]2C[C@H](F)[C@@H](CO)O2)c(=O)[nH]c1=O`, the result was inactive.
Then `BrC(Br)C(Br)Br`, with “inactive”.
As for `COC(=O)CC(C(C)=O)C(=O)OC` (stereo not given), the result was inactive.
Turning to `CC(CO)(CO)C(=O)O`, the compound was called inactive.
Take `CC(C)COC(=O)COc1cc(Cl)c(Cl)cc1Cl`: the compound was called inactive.
For `Cc1cc(CCCOc2c(C)cc(-c3noc(C(F)(F)F)n3)cc2C)on1` the value was “inactive”.
Consider `O=C(O)CCC(=O)c1ccc(-c2ccccc2)cc1`, for which the outcome was inactive.
`COC(=O)c1sccc1S(N)(=O)=O`: the compound was classed as inactive.
For `Nc1ccc(NC(=O)c2ccc(N)cc2)cc1`, the result was inactive.
As to `CCN(CC)c1cccc(O)c1`, the result was inactive.
Then `CNCc1ccc(NC(=O)c2c[nH]c3c2C(=O)CCC3)cc1`, with “inactive”.
Then `C=C(C)C(=O)OCCC(F)(F)C(F)(F)C(F)(F)C(F)(F)C(F)(F)C(F)(F)F`, with “inactive”.
In the case of `CCC(CO)(CO)CO`, the compound was called inactive.
With `CCOC(=O)c1c(N)sc2c1CCN(Cc1ccccc1)C2`, the compound was classed as inactive.
For the compound `Nc1ccc(N=Nc2ccc(N)cc2)cc1`, the compound was classed as inactive.
As for `O=C(O)CNC(=O)c1ccccc1I`, the compound was called inactive.
For `Cc1ccc(N(CC2=NCCN2)c2cccc(O)c2)cc1`, the result was inactive.
In the case of `O=C(O)c1cc(Cl)cc(Cl)c1O`, the outcome was inactive.
Regarding `CCOC(=O)C(C)O` (stereo not given), the outcome was inactive.
For the compound `CC(=O)C(=O)CC(C)C`, the call was inactive.
On to `ClC1=C(Cl)C1(Cl)Cl`, for which the compound was called inactive.
For `CC(=O)NNC(C)=O` the value was “inactive”; for `CCOC(=O)Oc1ccc(CCNC(=O)[C@H](CCSC)NC(C)=O)cc1OC(=O)OCC`, “inactive”.
With `Cc1ccc(N(CCO)CCO)cc1`, the result was inactive.
With `CCN(CC)CCNC(=O)c1cc(Cl)c(N)cc1OC`, the result was inactive.
`O=c1[nH][nH]c(=O)c2cc([N+](=O)[O-])ccc12`: the compound was called inactive.
Take `CC(=O)OCC1=C(C(=O)O)N2C(=O)[C@@H](NC(=O)CSc3ccncc3)[C@H]2SC1`: the compound was classed as inactive.
For the compound `CCCCCCCCCCCC(=O)OCC(O)CO` (stereo not given), the compound was classed as inactive.
`CCCCCCCCCCCCCCCC(=O)OCC`: the call was inactive.
Regarding `C=Cc1ccc(OC(C)=O)cc1`, the compound was classed as inactive.
Then `O=C1NC(=O)c2cccc3cccc1c23`, with “inactive”; and `CCOc1ncc(F)c(=O)[nH]1`, with “inactive”; and `CC(=O)Oc1cccc(O)c1`, with “inactive”.
With `CC(=O)OCCC1CCCCC1`, the call was inactive.
For `CC(C)c1ccc(C#N)cc1` the value was “inactive”.
Take `CCCCCCCC(=O)Oc1c(Br)cc(C#N)cc1Br`: the compound was classed as inactive.
